Screening results (PubChem)
Shown are actives, neighbours in structure and some others; about 0.81% of the full set was active somewhere.
IDE inh: inhibits human insulin-degrading enzyme in HEK cells; FAbetaB cleavage, fluorescence polarization; AID 434962; 320,000 compounds, 0.41% hits; P14735; inhibition, % at 5.59 µM;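 active means percent inhibition above the average of all tested compounds plus 3 SD, set per screening campaign, cut at about 16% in these data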;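 further: IDE supplied by intact live HEK cells; FP after avidin binding of uncleaved biotin substrate so inhibition keeps polarization high; 0% = DMSO wells and 100% = 60 µM reference IDE inhibitor Ii1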
Target sequence (P14735 whole entry, looked up): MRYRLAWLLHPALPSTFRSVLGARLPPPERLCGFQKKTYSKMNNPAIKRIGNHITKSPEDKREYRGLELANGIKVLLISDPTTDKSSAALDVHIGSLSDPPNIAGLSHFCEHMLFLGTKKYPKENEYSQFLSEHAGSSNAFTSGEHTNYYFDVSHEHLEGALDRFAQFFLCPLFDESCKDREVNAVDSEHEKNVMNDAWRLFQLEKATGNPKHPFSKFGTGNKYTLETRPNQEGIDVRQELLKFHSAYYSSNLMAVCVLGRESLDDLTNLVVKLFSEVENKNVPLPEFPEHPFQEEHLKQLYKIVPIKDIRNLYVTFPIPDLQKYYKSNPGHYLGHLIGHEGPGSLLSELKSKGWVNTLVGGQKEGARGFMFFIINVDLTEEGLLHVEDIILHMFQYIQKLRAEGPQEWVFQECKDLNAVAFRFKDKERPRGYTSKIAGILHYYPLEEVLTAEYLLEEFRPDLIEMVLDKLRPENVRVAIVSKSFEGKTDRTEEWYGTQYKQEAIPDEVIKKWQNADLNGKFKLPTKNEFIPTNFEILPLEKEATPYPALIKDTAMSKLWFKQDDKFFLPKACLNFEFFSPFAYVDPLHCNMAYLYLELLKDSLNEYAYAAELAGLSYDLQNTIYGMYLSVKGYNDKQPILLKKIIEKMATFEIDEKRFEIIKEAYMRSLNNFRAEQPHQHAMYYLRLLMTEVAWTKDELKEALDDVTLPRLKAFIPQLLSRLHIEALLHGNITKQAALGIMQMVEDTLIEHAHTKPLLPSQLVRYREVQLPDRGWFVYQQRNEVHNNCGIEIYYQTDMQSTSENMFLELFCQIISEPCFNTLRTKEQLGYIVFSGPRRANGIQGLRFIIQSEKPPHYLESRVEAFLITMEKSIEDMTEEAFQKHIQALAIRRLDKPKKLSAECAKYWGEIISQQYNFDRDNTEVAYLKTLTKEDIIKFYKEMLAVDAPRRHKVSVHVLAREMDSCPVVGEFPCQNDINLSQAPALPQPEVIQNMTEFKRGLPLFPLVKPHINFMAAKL
Keap1 Nrf2 FP: disrupts human Keap1 binding to Nrf2 peptide; Q14145; Keap1 Kelch-Nrf2 peptide fluorescence polarization, 1536-well; inhibition, % at 9.4 µM; 340,000 compounds, 0.15% hits; AID 504523; in the data active means inhibition above about 12%;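 further: human Keap1 Kelch domain with fluorescein labeled Nrf2 9mer peptide probe; 0% = neutral control wells and 100% = peptide positive control; higher means more block of Keap1 binding to Nrf2 peptide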
LANA DNA inh: blocks KSHV LANA C-terminal domain binding to DNA; MBP-C-LANA/FAM-LBS DNA binding, fluorescence polarization; inhibition, % at 9 µM; 340,000 compounds, 0.078% hits; AID 504423;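 active means highest replicate inhibition at or above 60% at 9 µM, even if other replicates fall short; inactive means all replicates below 60% inhibition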;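 further: 0% = neutral control wells and 100% = 4 µM acridine orange control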
RTF Ca sens act: increases calcium sensitivity of human cardiac regulated thin filaments; P19429+P45379; IANBD-labeled TnC RTF fluorescence at EC20 calcium; 0% EC20 calcium, 100% full calcium; activation, % at 7.2 µM; 340,000 compounds, 0.24% hits; AID 493008;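 active means activation above the mean over all tested compounds plus 3 SD, cut at about 30% in these data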;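 further: rise in fluorescence read as greater calcium sensitivity of cardiac thin filaments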
RTF Ca sens inh: cardiac RTF calcium desensitization; IANBD-labeled cardiac RTF, Ca2+ fluorescence; inhibition, % at 7.15 µM; 340,000 compounds, 0.12% hits;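 active means inhibition above the mean inhibition of all tested compounds plus 3 SD, cut at about 17% in these data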;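 further: assay run at fixed EC70 calcium of 1.6 mM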
IDE act: IDE (human) activation, cell-based. P14735. HEK cells, FAbeta-B cleavage, fluorescence polarization; 0% vehicle, 100% cell-free pure enzyme wells. activation, % at 5.96 µM. 340,000 compounds, 0.073% hits. AID 493087;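 active means activation above the mean of all tested compounds plus 3 SD, set per screening campaign, cut at about 17% in these data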
Starred values were filed as active, the others as inactive; u = inconclusive; x = not tested or not shown.

SMILES	IDE inh	Keap1 Nrf2 FP	LANA DNA inh	RTF Ca sens act	RTF Ca sens inh	IDE act
COc1ccc(C(=S)N2CCN(c3ccccc3C)CC2)cc1OC	x	-3	1	5	1	-5
O=C(Oc1ccc(Br)cc1C(=S)N1CCOCC1)c1ccc([N+](=O)[O-])cc1[N+](=O)[O-]	-2	-4	1	4	-15	1
COc1ccc(C(C)=O)cc1CN(c1ccccc1OC)S(=O)(=O)c1cccs1	-6	-4	3	-5	-4	-2
COc1cccc2cc(C(=O)Nc3ccc(S(=O)(=O)NCC4CCCO4)cc3)c(=O)oc12 (stereo not drawn)	1	-3	-8	-6	12	-1
O=C(c1cc([N+](=O)[O-])ccc1N1CCOCC1)N1CCCCC1	-4	-2	2	2	6	1
O=C(CN1CCOCC1)N1CCOCC1	x	-3	0	-1	0	8
Cc1ccnc(N/C=C(/NC(=O)c2ccccc2)C(=O)N/N=C\c2ccc(Cl)cc2)n1	32*	-1	-1	2	4	-29
O=C(COC(=O)COc1cccc(Br)c1)Nc1c(Cl)cccc1Cl	1	-6	1	-2	-8	-7
N#Cc1cccc(NC(=O)CSc2ccc3c4c(cccc24)C(=O)c2ccccc2-3)c1	16	2	3	42*	-58	-12
COc1ccc2c(c1)CC/C(=C\C=C\c1ccccc1OC)C2=O	-5	-2	0	8	4	-1
COc1ccc(-n2c(O)c(/C=N/NS(=O)(=O)c3ccc(C)c([N+](=O)[O-])c3)c3ccccc3c2=O)cc1OC	1	-49	-15	128*	-64	-15
CC[C@@]1(C(=O)OC)N[C@H](CN(C)C(=O)c2ccc(C)cc2)[C@@H]2C(=O)N(Cc3ccccc3)C(=O)[C@@H]21	0	-3	2	-1	-4	6
CCc1ccc(OCC(=O)OCC(=O)NCCNC(=O)COC(=O)COc2ccc(CC)cc2)cc1	4	-3	0	-2	-6	6
O=C(COC(=O)/C=C/c1cccc(Cl)c1)NC1CCCC1	-1	-1	-2	-7	-6	8
OC(CN1CCNCC1)Cn1ccc2ccccc21 (stereo not drawn)	18*	x	x	x	x	x
CC1(C)Cc2c(sc3nc(C4CC4)n(N)c(=O)c23)CO1	-1	-3	16	5	1	5
COc1ccccc1NS(=O)(=O)c1cc(NC(=O)c2sccc2C)ccc1N1CCOCC1	-2	-1	0	-6	16	8
CNC[C@@H](CC1CCCCC1)NC[C@H](CC(C)C)NCCc1cccc(C(F)(F)F)c1	3	1	-4	4	-6	21*
COc1ccc(NCC(O)COc2ccc(C(C)(C)C)cc2)cc1 (stereo not drawn)	-2	0	0	-5	-2	22*
C=CCN(CC=C)S(=O)(=O)c1ccc2nc(NC(=O)C3CCCO3)sc2c1 (stereo not drawn)	5	-6	-1	3	0	6
CCOC(=O)c1c(C)oc2c1c(C(c1ccccc1)N1CCOCC1)c(O)c1ccccc12 (stereo not drawn)	10	-1	2	0	-2	2
COC(=O)c1cc2c(=O)c3ccccc3oc2nc1/C=C/N(C)C	x	-9	-6	48*	-41	-126
O=C(c1ccc(=O)oc1)N1CCCc2ccccc21	8	-1	79*	-7	12	4
CC(C)(O)C#Cc1ccccc1C(=O)NC(CC(N)=O)C(=O)O (stereo not drawn)	-3	0	-1	3	-10	18*
CCOC(=O)c1ccccc1-n1nnnc1C	-6	-3	-1	124*	7	5
SMILES	IDE inh	Keap1 Nrf2 FP	LANA DNA inh	RTF Ca sens act	RTF Ca sens inh	IDE act
CC(=O)Nc1ccc(S(=O)(=O)Nc2nc3ccccc3nc2Nc2ccc(C(=O)O)c(O)c2)cc1	1	4	90*	-6	2	5
COc1ccc(-c2cc(C(F)(F)F)c3c(n2)sc2c(O)cc(=O)[nH]c23)c(OC)c1	13	-74	1	38*	-70	-13
CCN(CC)c1ccc2cc(S(=O)(=O)c3ccc(C)cc3)c(=O)oc2c1	0	u	36	53*	-40	-13
COc1ccc2nc(COC(=O)c3cccs3)c(C(C)=O)[n+]([O-])c2c1	8	-2	0	1	3	-4
COc1ccc2c(c1)c(C(=O)N/N=C/c1cccc(Br)c1)c(C)n2C	18*	-3	1	4	-4	-6
COc1cc([N+](=O)[O-])ccc1N/C=C/C(=O)c1cccs1	9	1	-10	287*	-493	2
N#CC1=C(N)Oc2cc(N)ccc2C1c1ccsc1 (stereo not drawn)	12	-3	-1	4	1	4
O=C(CCl)N1c2ccccc2Oc2ccc3ccccc3c21	x	-2	6	226*	-295	-5
CC(C)(Oc1ccc(Cl)cc1)C(=O)OCC(=O)N1CCCC1	1	1	0	-3	-1	-1
CCN(CC)CCCOc1nc(C)nc2c1oc1ccccc12	x	-1	-2	-2	36*	0
CC1(C)c2ccccc2N2CC(=O)N(CC(N)=O)C21C (stereo not drawn)	5	-71	-7	40*	-45	-4
CCOc1ccc(S(=O)(=O)N2CCCC(C(=O)NC3CC3)C2)cc1Cl (stereo not drawn)	-4	5	0	3	-5	0
O=C(CCN1C(=O)/C(=C/c2ccco2)SC1=S)Nc1ccc(C(=O)O)c(O)c1	2	-3	88*	-6	0	-2
Cn1c(O)c(/C=N/NC(=O)c2cc3ccccc3cc2O)c2ccccc21	8	-5	7	40*	-41	-12
CCOC(=O)c1c(-c2ccccc2)csc1NC(=O)/C(C#N)=C/c1ccc(O)c(OC)c1	0	-1	1	47*	-56	-135
COc1c(C(=O)Nc2ccc3[nH]c(=O)[nH]c3c2)cc2ccccc2c1Br	-3	-6	-2	8	-2	20*
